These results are taken from PubChem BioAssay (EPA / NIEHS).

What is called AC50 is the midpoint of the concentration-response curve, whichever way the signal moves.

Records with an inconclusive call do not appear. Calls of active or inactive are those of the source. The calls were made as follows, unless noted: active = hit-call score of the fitted dose curve at least 0.9, where 1 is the maximum; inconclusive = response in the unintended direction; inactive = score below 0.9.

Assay [1] has as its target Estrogen receptor (Homo sapiens) (UniProt P03372). The experiment in a line: OT_ERa_GFPERaERE_0480: Odyssey Thera (OT) 8-hour HeLa Transcription Induction Assay for Estrogen Receptor (AID 2283381; active = hit-call score of the fitted dose curve at least 0.9, where 1 is the maximum; inactive = score below 0.9). The procedure, abridged: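 GFP-ERE reporter, HeLa, 8 h exposure. Readout: fluorescence microscopy, high-content image analysis. Fit direction positive vs DMSO negative control.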

Assay [2] shares this target. The experiment in a line: OT_ERa_GFPERaERE_0120: Odyssey Thera (OT) 2-hour HeLa Transcription Induction Assay for Estrogen Receptor (AID 2283382). The procedure, abridged: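 Fluorescence microscopy read-out: inducible fluorescent protein reporter in HeLa cells, imaged 2 h post-dose. Signal increase over DMSO negative control fitted as single primary endpoint via high content image analysis.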

Assay [3] addresses Bile acid receptor (Homo sapiens) (UniProt Q96RI1). Description: OT_FXR_FXRSRC1_0480: Odyssey Thera (OT) 8-hour HEK293T Protein-Complementation Assay for Farnesoid X receptor/SRC-1 Co-activator (AID 2283383). The procedure, abridged: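 Fluorescence intensity read-out, 8 h post-dose, HEK293T protein-fragment complementation; FXR bait and SRC-1 prey each linked to reporter fragments. Activity scored as signal increase over DMSO negative control.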

For assay [4] the target is unchanged. Description: OT_FXR_FXRSRC1_1440: Odyssey Thera (OT) 24-hour HEK293T Protein-Complementation Assay for Farnesoid X receptor/SRC-1 Co-activator (AID 2283384). In a few lines:
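Fluorescence readout, 24 h post-dose, HEK293T; FXR and SRC-1 fused to complementary reporter fragments, association reconstitutes signal. Positive-direction fit vs DMSO baseline.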

The target of assay [5] is Retinoic acid receptor RXR-alpha (Homo sapiens) (UniProt P19793). Description: OT_NURR1_NURR1RXRa_0480: Odyssey Thera (OT) 8-hour HEK293T Protein Complementation Assay for Nurr1/retinoid X receptor (RXR) (AID 2283385). In a few lines:
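Read-out: fluorescence from protein-fragment complementation between Nurr1 and RXRα in human HEK293T cells, 8 h after dosing. DMSO served as negative control; increased signal counted as activity.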

Assay [6] has the same target. The experiment in a line: OT_NURR1_NURR1RXRa_1440: Odyssey Thera (OT) 24-hour HEK293T Protein Complementation Assay for Nurr1/retinoid X receptor (RXR) (AID 2283386). The procedure, abridged: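 Fluorescence PCA read-out; HEK293T; 24 h post-dose; bait/prey fused to reporter fragments; gain-of-signal fit vs DMSO negative control.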
For assay [7], the target named is Peroxisome proliferator-activated receptor gamma (Homo sapiens) (UniProt P37231). Description: OT_PPARg_PPARgSRC1_0480: Odyssey Thera (OT) 8-hour Protein-Complementation Assay for Peroxisome Proliferator-activated Receptor Gamma / SRC-1 Co-activator (AID 2283387). In a few lines:
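HEK293T transiently transfected with PPARg and SRC-1 fused to Venus YFP fragments, compounds 8 h at 37C. Fixed, Draq5-stained cells imaged; nuclear/cytoplasmic 488 nm fluorescence ratio over at least 350 cells per image; gain fitted versus DMSO.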

The target is the same in assay [8]. Description: OT_PPARg_PPARgSRC1_1440: Odyssey Thera (OT) 24-hour Protein-Complementation Assay for Peroxisome Proliferator-activated Receptor Gamma/ SRC-1 Co-activator (AID 2283388). The procedure, abridged: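 HEK293T transiently transfected with PPARg/SRC-1 split-Venus YFP fusions 48 h before dosing, then treated 24 h at 37C. Fixed cells imaged; nuclear/cytoplasmic 488 nm fluorescence ratio, gain of signal versus DMSO.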

Assay [9] is described as follows: CEETOX_H295R_OHPREG: CeeTox H295R High-throughput Steroidogenesis Assay for OH-Pregnenolone (OHPREG) (AID 2283434; active = hit-call score of the fitted dose curve at least 0.9, where 1 is the maximum; inactive = score below 0.9). The note with it: actives raise or lower the signal. The procedure, abridged:
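Readout: HPLC-MS/MS of 17alpha-hydroxypregnenolone in medium after 48 h chemical exposure of H295R cells pretreated with forskolin. Values fitted bidirectionally relative to DMSO; chemicals reducing viability to 20–70% were retested after 10-fold dilution.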

Assay [10] can be described thus: CEETOX_H295R_OHPROG: CeeTox H295R High-throughput Steroidogenesis Assay for OH-Progesterone (OHPROG) (AID 2283435; active = hit-call score of the fitted dose curve at least 0.9, where 1 is the maximum; inactive = score below 0.9;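 as to AC50: 17alpha-hydroxyprogesterone secreted into medium measured by HPLC-MS/MS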). Particulars: actives raise or lower the signal. The procedure, abridged:
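HPLC-MS/MS quantification of 17alpha-hydroxyprogesterone secreted by H295R cells after 48 h chemical exposure, following 48 h 10 uM forskolin prestimulation. Gain or loss of signal fitted relative to DMSO. Viability checked by MTT in the same wells.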

The nature of assay [11]: CEETOX_H295R_ESTRADIOL: CeeTox H295R High-throughput Steroidogenesis Assay for Estradiol (AID 2283440; active = hit-call score of the fitted dose curve at least 0.9, where 1 is the maximum; inactive = score below 0.9;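 also: estradiol secreted into medium quantified by LC-MS/MS after dansyl derivatisation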). Particulars: actives raise or lower the signal. In a few lines:
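H295R cells pre-stimulated 48 h with 10 uM forskolin, then exposed 48 h to chemical in 0.1% DMSO. Medium estradiol quantified by MTBE extraction, dansyl derivatisation and HPLC-MS/MS; bidirectional fit versus DMSO; MTT viability required >/=70%.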

Assay [12] is described as follows: CEETOX_H295R_ESTRONE: CeeTox H295R High-throughput Steroidogenesis Assay for Estrone (AID 2283441; active = hit-call score of the fitted dose curve at least 0.9, where 1 is the maximum; inactive = score below 0.9;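 also: estrone secreted into medium measured by LC-MS/MS after dansyl derivatization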). The note with it: actives raise or lower the signal. The procedure, abridged: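 Forskolin-stimulated H295R cells are treated 48 h with chemical, and estrone in the medium is measured by LC-MS/MS. Activity is fitted in both directions relative to DMSO controls, with chemicals diluted until MTT viability reaches at least 70%.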

The nature of assay [13]: CEETOX_H295R_PROG: CeeTox H295R High-throughput Steroidogenesis Assay for Progesterone (PROG) (AID 2283442; active = hit-call score of the fitted dose curve at least 0.9, where 1 is the maximum; inactive = score below 0.9). The note with it: actives raise or lower the signal. The procedure, abridged:
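H295R adrenal cells prestimulated 48 h with 10 uM forskolin, then exposed 48 h to test chemical in 0.1% DMSO. Progesterone in medium quantified by HPLC-MS/MS after MTBE extraction; viability checked by MTT in same wells.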

Read-out in assay [14]: Tumor necrosis factor receptor superfamily member 6 (Homo sapiens) (UniProt P25445)
Description: LTEA_HepaRG_FAS: Life Technologies and Expression Analysis (LTEA) Assay for Fas cell surface death receptor (FAS) using HepaRG (AID 2283447; active = hit-call score of the fitted dose curve at least 0.9, where 1 is the maximum; inactive = score below 0.9). The note with it: mRNA level, 48 h; actives raise or lower the signal. In a few lines:
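Differentiated human HepaRG cells, pre-cultured 48 h, were exposed in duplicate for 48 h to 8-point half-log concentrations (top 100 uM, 0.5% DMSO) in serum-free induction medium; FAS mRNA measured by qRT-PCR, normalized to ACTB/GAPDH/POLR2A, bidirectional fit versus DMSO.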

Read-out in assay [15]: Fatty acid synthase (Homo sapiens) (UniProt P49327)
Description: LTEA_HepaRG_FASN: Life Technologies and Expression Analysis (LTEA) Assay for Fatty Acid Synthase (FASN) using HepaRG (AID 2283448; active = hit-call score of the fitted dose curve at least 0.9, where 1 is the maximum; inactive = score below 0.9). Particulars: mRNA level, 48 h; actives raise or lower the signal. The procedure, abridged: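 HepaRG, 48 h exposure, 8-pt half-log series top 100 uM, 0.5% DMSO vehicle, duplicates. Readout: FASN transcript by Fluidigm qRT-PCR; housekeeping-normalized; bidirectional curve fit vs DMSO baseline.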

Read-out in assay [16]: Cyclin D2 (CCND2), CCND2 (gene 894)
The experiment in a line: LTEA_HepaRG_CCND2: Life Technologies and Expression Analysis (LTEA) Assay for Cyclin D2 (CCND2) using HepaRG (AID 2283449; active = hit-call score of the fitted dose curve at least 0.9, where 1 is the maximum; inactive = score below 0.9;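 also: CCND2 transcript measured by TaqMan qRT-PCR and normalised to three housekeeping genes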). Particulars: mRNA level, 48 h; actives raise or lower the signal. In a few lines: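 In this HepaRG study, an eight-point concentration series (max 100 uM, 0.5% DMSO) is applied for 48 h. CCND2 mRNA change is derived by qRT-PCR normalised to ACTB, GAPDH and POLR2A.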

Assay [17] is described as follows: CEETOX_H295R_11DCORT: CeeTox H295R High-throughput Steroidogenesis Assay for 11-Deoxycortisol (11DCORT) (AID 2283432; active = hit-call score of the fitted dose curve at least 0.9, where 1 is the maximum; inactive = score below 0.9). Particulars: actives raise or lower the signal. In a few lines:
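H295R cells prestimulated 48 h with 10 uM forskolin, then exposed 48 h to chemical in 0.1% DMSO. 11-Deoxycortisol in medium quantified by HPLC-MS/MS after MTBE extraction; bidirectional fit versus DMSO. MTT viability read in same wells.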

Assay [18] is described as follows: CEETOX_H295R_CORTISOL: CeeTox H295R High-throughput Steroidogenesis Assay for Cortisol (AID 2283438; active = hit-call score of the fitted dose curve at least 0.9, where 1 is the maximum; inactive = score below 0.9;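 also: cortisol secreted into medium quantified by LC-MS/MS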). The note with it: actives raise or lower the signal. In a few lines: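 Read-out: cortisol in culture medium by reverse-phase C18 HPLC with ESI-positive tandem MS, after MTBE liquid-liquid extraction. Cells: human adrenal H295R, forskolin-primed (10 uM, 48 h) before 48 h chemical exposure in 0.1% DMSO.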

A short description of assay [19]: CEETOX_H295R_DOC: CeeTox H295R High-throughput Steroidogenesis Assay for DOC (AID 2283439; active = hit-call score of the fitted dose curve at least 0.9, where 1 is the maximum; inactive = score below 0.9). Particulars: actives raise or lower the signal. The procedure, abridged:
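Human adrenocortical H295R cells, passages up to 10, received 10 uM forskolin for 48 h before chemical addition. After another 48 h exposure in 0.1% DMSO, secreted DOC was measured by LC-MS/MS, with gain or loss fitted against DMSO controls.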

Fatty acid synthase (Homo sapiens), sequence (P49327 whole entry, looked up): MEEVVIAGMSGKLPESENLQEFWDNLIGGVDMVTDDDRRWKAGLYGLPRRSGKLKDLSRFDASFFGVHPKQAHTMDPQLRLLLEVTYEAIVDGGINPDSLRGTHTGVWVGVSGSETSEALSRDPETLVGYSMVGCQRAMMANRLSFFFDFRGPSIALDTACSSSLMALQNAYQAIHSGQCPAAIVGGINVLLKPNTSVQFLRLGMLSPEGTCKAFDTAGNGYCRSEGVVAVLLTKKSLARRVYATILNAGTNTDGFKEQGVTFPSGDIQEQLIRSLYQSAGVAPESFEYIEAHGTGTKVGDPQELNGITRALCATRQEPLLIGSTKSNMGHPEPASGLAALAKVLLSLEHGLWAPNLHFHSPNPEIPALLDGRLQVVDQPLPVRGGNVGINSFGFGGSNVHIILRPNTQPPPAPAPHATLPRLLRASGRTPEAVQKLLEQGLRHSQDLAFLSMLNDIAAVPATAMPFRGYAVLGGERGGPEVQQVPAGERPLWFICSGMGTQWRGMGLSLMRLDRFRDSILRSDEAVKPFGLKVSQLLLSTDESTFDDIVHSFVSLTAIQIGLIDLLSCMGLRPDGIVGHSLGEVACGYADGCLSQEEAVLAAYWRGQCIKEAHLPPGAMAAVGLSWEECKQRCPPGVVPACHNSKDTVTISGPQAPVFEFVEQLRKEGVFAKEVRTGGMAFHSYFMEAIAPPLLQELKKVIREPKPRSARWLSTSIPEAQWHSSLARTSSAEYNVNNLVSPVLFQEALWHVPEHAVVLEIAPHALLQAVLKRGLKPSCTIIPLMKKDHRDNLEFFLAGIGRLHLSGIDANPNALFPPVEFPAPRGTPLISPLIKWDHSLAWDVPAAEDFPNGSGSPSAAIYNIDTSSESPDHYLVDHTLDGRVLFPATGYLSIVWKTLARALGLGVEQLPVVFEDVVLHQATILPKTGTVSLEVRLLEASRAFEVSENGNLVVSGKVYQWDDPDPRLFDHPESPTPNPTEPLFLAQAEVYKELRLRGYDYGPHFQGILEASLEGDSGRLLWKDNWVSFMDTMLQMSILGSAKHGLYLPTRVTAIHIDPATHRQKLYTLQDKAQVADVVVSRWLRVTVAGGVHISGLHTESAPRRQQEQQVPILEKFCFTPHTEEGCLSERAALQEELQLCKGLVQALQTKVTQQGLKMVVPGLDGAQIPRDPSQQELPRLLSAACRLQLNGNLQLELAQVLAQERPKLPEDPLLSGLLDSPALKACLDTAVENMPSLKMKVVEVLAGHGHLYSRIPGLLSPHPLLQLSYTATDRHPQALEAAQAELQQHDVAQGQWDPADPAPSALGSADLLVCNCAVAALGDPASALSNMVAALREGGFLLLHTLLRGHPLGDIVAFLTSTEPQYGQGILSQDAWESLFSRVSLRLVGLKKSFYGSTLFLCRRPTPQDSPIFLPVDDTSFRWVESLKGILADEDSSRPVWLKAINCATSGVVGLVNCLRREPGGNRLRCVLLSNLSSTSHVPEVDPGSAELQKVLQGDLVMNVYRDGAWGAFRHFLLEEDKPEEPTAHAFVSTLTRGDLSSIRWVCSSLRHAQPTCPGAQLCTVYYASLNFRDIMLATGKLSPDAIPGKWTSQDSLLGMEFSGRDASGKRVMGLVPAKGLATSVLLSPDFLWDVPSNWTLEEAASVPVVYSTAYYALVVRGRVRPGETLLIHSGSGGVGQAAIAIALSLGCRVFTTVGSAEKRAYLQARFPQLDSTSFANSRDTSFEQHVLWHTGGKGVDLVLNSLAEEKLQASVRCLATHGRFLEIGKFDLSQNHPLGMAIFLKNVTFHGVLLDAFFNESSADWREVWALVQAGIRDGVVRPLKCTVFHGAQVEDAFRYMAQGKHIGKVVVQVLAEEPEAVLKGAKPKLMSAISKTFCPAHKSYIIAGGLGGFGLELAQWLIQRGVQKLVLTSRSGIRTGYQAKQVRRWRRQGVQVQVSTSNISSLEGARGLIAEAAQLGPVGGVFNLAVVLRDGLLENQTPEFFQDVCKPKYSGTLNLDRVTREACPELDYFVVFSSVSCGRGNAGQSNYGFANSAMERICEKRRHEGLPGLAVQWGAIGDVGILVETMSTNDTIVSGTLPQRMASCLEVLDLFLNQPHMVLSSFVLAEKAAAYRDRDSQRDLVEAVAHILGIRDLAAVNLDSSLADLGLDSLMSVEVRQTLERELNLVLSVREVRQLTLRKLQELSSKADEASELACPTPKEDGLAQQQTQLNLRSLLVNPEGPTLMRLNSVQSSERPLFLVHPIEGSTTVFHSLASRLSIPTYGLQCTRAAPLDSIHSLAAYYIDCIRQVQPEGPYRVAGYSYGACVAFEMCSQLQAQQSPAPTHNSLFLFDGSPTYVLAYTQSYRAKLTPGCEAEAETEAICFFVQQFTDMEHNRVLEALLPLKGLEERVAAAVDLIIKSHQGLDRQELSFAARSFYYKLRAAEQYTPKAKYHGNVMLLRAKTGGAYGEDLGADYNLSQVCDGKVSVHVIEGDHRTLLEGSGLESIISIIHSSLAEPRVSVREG
Retinoic acid receptor RXR-alpha (Homo sapiens), sequence (P19793 whole entry, looked up, the tested form may be a part): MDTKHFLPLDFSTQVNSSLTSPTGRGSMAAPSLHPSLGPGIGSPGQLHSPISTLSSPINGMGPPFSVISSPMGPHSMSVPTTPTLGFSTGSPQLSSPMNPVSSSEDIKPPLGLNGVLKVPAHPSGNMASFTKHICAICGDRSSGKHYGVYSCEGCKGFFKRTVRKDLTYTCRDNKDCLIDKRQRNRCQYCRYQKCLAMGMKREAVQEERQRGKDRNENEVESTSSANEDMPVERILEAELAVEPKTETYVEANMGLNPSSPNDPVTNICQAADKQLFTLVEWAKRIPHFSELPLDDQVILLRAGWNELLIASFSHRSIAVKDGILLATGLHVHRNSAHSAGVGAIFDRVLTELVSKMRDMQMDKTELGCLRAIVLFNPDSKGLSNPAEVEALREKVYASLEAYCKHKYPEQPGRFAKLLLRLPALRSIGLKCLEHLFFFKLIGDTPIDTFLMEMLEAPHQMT
Estrogen receptor (Homo sapiens), sequence (P03372 whole entry, looked up): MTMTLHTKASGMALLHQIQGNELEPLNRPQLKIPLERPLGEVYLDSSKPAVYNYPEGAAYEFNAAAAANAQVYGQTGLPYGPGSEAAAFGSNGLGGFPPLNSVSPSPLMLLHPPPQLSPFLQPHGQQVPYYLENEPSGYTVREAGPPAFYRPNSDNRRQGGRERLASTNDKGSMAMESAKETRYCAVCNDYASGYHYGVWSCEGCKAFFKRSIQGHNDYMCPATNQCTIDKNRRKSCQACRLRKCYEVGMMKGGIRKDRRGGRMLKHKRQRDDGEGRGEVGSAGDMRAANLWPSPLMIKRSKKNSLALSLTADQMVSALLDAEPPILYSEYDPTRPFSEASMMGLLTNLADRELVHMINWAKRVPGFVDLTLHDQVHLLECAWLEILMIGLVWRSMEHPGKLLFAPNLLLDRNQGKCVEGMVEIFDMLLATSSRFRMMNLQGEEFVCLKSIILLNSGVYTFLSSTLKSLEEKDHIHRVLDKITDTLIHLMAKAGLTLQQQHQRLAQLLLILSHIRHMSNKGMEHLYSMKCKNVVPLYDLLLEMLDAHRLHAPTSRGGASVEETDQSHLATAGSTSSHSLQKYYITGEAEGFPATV
Bile acid receptor (Homo sapiens), sequence (Q96RI1 whole entry, looked up, the tested form may be a part): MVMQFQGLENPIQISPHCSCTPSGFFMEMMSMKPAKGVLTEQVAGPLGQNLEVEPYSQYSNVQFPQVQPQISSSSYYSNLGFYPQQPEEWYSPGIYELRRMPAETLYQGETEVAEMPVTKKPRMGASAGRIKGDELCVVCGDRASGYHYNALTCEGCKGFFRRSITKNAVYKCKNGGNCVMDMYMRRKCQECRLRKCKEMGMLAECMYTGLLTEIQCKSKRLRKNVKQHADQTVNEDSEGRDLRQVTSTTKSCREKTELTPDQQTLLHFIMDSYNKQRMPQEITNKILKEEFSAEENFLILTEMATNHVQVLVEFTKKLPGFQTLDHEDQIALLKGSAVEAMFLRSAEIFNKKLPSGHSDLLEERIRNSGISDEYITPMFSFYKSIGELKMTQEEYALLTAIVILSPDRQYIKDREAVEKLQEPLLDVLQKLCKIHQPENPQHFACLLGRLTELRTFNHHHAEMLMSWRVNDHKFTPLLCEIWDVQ
Peroxisome proliferator-activated receptor gamma (Homo sapiens), sequence (P37231 whole entry, looked up, the tested form may be a part): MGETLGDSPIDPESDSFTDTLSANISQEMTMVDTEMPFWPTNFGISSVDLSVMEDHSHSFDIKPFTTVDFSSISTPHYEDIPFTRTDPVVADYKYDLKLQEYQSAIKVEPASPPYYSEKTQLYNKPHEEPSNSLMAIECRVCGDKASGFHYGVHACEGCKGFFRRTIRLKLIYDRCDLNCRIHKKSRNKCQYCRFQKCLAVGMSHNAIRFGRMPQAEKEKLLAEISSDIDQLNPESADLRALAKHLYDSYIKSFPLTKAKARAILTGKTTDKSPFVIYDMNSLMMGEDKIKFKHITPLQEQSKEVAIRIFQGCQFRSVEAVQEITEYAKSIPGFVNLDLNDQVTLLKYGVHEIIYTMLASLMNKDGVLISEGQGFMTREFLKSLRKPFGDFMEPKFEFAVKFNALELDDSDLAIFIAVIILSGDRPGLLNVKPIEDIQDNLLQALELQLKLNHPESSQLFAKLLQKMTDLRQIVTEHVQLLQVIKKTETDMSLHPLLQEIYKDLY

Consider `COP(=S)(OC)Oc1ccc([N+](=O)[O-])cc1`, for which the result in [1], in [2], in assay [5], in [6], in assay [7] and in [8] was inactive. The compound was classed as inactive in [9], in [11], in [12], in [14], in assay [15] and in assay [16]. The AC50 is 36.8 µM (active) in [3], 50 µM (active) in assay [4], 3.28 µM (active) in assay [10] and 9.85 µM (active) in assay [13].

In the case of `Cc1[nH]c(=O)n(C(C)(C)C)c(=O)c1Cl`, the compound was classed as inactive in [1], in assay [2], in assay [3], in [4], in assay [5] and in assay [6]. In addition, the outcome in [7], in [8], in assay [14] and in [16] was inactive. Moreover, in [15], the AC50 is 68.9 µM (active).

For the compound `OCCOc1ccccc1`, the call in assay [1], in assay [2], in assay [3], in assay [4], in assay [5] and in assay [6] was inactive. Also, the compound was classed as inactive in assay [7], in [8], in [14], in assay [15] and in assay [16].

For `CC(C)N(C(=O)COc1nnc(C(F)(F)F)s1)c1ccc(F)cc1`, the result in [1], in assay [2], in assay [3], in assay [4], in assay [5] and in assay [6] was inactive. Moreover, the result in assay [7], in assay [8], in assay [17], in assay [9], in assay [10] and in assay [18] was inactive. Also, the call in [19], in [11], in assay [12], in [13], in assay [14] and in assay [15] was inactive. Besides, the result in assay [16] was inactive.

Regarding `CC1(c2ccc(Oc3ccccc3)cc2)OC(=O)N(Nc2ccccc2)C1=O` (stereo not given), the outcome in [1], in assay [2], in assay [7] and in assay [8] was inactive. The AC50 in [3] was 1.94 µM (active); in assay [4] it was 1.68 µM (active); in assay [14], 1.02 µM (active); in assay [15], 42.4 µM (active).
